# Experimental data: PubChem BioAssay (NCATS)
# Records with an inconclusive call do not appear. A number with no mark means an inactive call. Activity calls are given as the source filed them. Calls come from the whole dose curve; as a rule, active = well fitted inhibition curve with a large enough effect; inconclusive = small, poorly fitted or top-dose-only effect; inactive = no such curve, though single readings can be large or run the other way.
# Assay: BET inhibitor-based combinations targeting novel dependencies in MECOM-rearranged (r) AML: HNT-34 cell line (AID 2202234); note: nearly all actives have a fitted effect of over 35% in size;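 for viability (% of control): plate controls were vehicle wells for no effect and cell-free wells for full effect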
# Details: HNT-34 AML viability, CellTiter-Glo luminescence, 48 h; series mostly up to 46 µM; viability (% of control): at the top concentration
# How it was run: (§1)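 Using pin-tool transfer, drugs were added in 11 doses to cells (500/well), incubated 48 hr, and assessed with CellTiter-Glo. Z-AUC is a mean-centring transformation applied separately to each screened line.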
# Potency is the fitted concentration of half-maximal effect.
Structure (SMILES),Potency,viability (% of control) [%]
CO[C@H]1CCC(O[C@H]2C[C@H]([C@]3(C)CC[C@]4(C[C@H](O)[C@@H](C)[C@@H]([C@@H](C)/C=C(\C)C(=O)[C@H](C)C[C@H](C)C(=O)O)O4)O3)O[C@]3(O[C@@H]([C@H]4O[C@@](O)(CO)[C@H](C)C[C@@H]4C)C[C@@H]3C)[C@@H]2C)O[C@@H]1C (some centres undefined),148 nM (active),
COC[C@H]1OC(=O)c2coc3c2[C@@]1(C)C1=C(C3=O)[C@@H]2CC[C@H](O)[C@@]2(C)C[C@H]1OC(C)=O,5250 nM (active),
COC(=O)[C@]12CCC(C)(C)C[C@H]1[C@H]1C(=O)C=C3[C@@]4(C)C=C(C#N)C(=O)C(C)(C)[C@@H]4CC[C@@]3(C)[C@]1(C)CC2,1660 nM (active),
C[C@H]1CCC/C=C/C2C[C@H](O)C[C@H]2[C@H](O)/C=C/C(=O)O1 (some centres undefined),296 nM (active),
CC1(C)CC(O)CC(C)(C)N1O,,114
C[C@@]12OC(=O)[C@]1([C@@H](O)[C@@H]1C=CCCC1)NC(=O)[C@@H]2CCCl,37.2 nM (active),
CN(C)NC(=O)CCC(=O)O,,85.6
CC(=O)OC[C@H]1O[C@@H]([S-])[C@H](OC(C)=O)[C@@H](OC(C)=O)[C@@H]1OC(C)=O.CC[PH+](CC)CC.[Au],833 nM (active),
C[C@@H]1CC[C@@]2(OC1)O[C@H]1C[C@H]3[C@@H]4CC=C5C[C@@H](O[C@@H]6O[C@H](CO)[C@@H](O[C@@H]7O[C@@H](C)[C@H](O)[C@@H](O)[C@H]7O)[C@H](O)[C@H]6O[C@@H]6O[C@@H](C)[C@H](O)[C@@H](O)[C@H]6O)CC[C@]5(C)[C@H]4CC[C@]3(C)[C@H]1[C@@H]2C,5250 nM (active),
C[C@]12CC[C@H](O)CC1=CC[C@@H]1[C@@H]2CC[C@]2(C)C(=O)CC[C@@H]12,,114
C/C(=C\c1csc(C)n1)[C@@H]1C[C@@H]2O[C@]2(C)CCC[C@H](C)[C@H](O)[C@@H](C)C(=O)C(C)(C)[C@@H](O)CC(=O)O1,8.3 nM (active),

# Assay: BET inhibitor-based combinations targeting novel dependencies in MECOM-rearranged (r) AML: UCSD-AML1 cell line (AID 2202235); note: nearly all actives have a fitted effect of over 40% in size;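 for viability (% of control): plate controls were DMSO vehicle wells for no effect and blank wells for full effect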
# Details: UCSD-AML1 AML cells viability, CellTiter-Glo, 48 h; series mostly up to 46 µM; viability (% of control): at the top concentration
# How it was run: as §1
Structure (SMILES),viability (% of control) [%],Potency
COc1cc2cc(c1Cl)N(C)C(=O)C[C@H](OC(=O)C(C)C)[C@]1(C)O[C@@H]1[C@H](C)[C@@H]1C[C@@](O)(NC(=O)O1)[C@H](OC)/C=C/C=C(\C)C2,15.6,
CO[C@H]1CCC(O[C@H]2C[C@H]([C@]3(C)CC[C@]4(C[C@H](O)[C@@H](C)[C@@H]([C@@H](C)/C=C(\C)C(=O)[C@H](C)C[C@H](C)C(=O)O)O4)O3)O[C@]3(O[C@@H]([C@H]4O[C@@](O)(CO)[C@H](C)C[C@@H]4C)C[C@@H]3C)[C@@H]2C)O[C@@H]1C (some centres undefined),,2630 nM (active)
COC[C@H]1OC(=O)c2coc3c2[C@@]1(C)C1=C(C3=O)[C@@H]2CC[C@H](O)[C@@]2(C)C[C@H]1OC(C)=O,,1660 nM (active)
COC(=O)[C@]12CCC(C)(C)C[C@H]1[C@H]1C(=O)C=C3[C@@]4(C)C=C(C#N)C(=O)C(C)(C)[C@@H]4CC[C@@]3(C)[C@]1(C)CC2,,1480 nM (active)
C/C1=C/C[C@@H](/C(C)=C/c2csc(C)n2)OC(=O)C[C@H](O)C(C)(C)C(=O)[C@H](C)[C@@H](O)[C@@H](C)CCC1,,118 nM (active)
C#CCN(C)[C@H](C)Cc1ccccc1,106,
C[C@H]1CCC/C=C/C2C[C@H](O)C[C@H]2[C@H](O)/C=C/C(=O)O1 (some centres undefined),,209 nM (active)
COC[C@@H](NC(C)=O)C(=O)NCc1ccccc1,103,
CC1(C)CC(O)CC(C)(C)N1O,112,
CC(C)[C@]12O[C@H]1[C@@H]1O[C@@]13[C@@]1(C)CCC4=C(COC4=O)[C@@H]1C[C@@H]1O[C@@]13C2=O,,74.2 nM (active)
C[C@@]12OC(=O)[C@]1([C@@H](O)[C@@H]1C=CCCC1)NC(=O)[C@@H]2CCCl,,33.2 nM (active)
C[C@]12CC[C@@H]3[C@@H](CCC4=CC(=O)CC[C@@H]43)[C@@H]1CC[C@@H]2OC(=O)CCc1ccccc1,115,
COCC1(CO)C(=O)C2CCN1CC2 (centres undefined),,5250 nM (active)
CC(=O)OC[C@H]1O[C@@H]([S-])[C@H](OC(C)=O)[C@@H](OC(C)=O)[C@@H]1OC(C)=O.CC[PH+](CC)CC.[Au],,934 nM (active)
C[C@@H]1CC[C@@]2(OC1)O[C@H]1C[C@H]3[C@@H]4CC=C5C[C@@H](O[C@@H]6O[C@H](CO)[C@@H](O[C@@H]7O[C@@H](C)[C@H](O)[C@@H](O)[C@H]7O)[C@H](O)[C@H]6O[C@@H]6O[C@@H](C)[C@H](O)[C@@H](O)[C@H]6O)CC[C@]5(C)[C@H]4CC[C@]3(C)[C@H]1[C@@H]2C,,8330 nM (active)
O=C(Nc1ccncc1)C(=O)c1cn(Cc2ccc(Cl)cc2)c2ccccc12,,332 nM (active)
C[C@]12CC[C@H](O)CC1=CC[C@@H]1[C@@H]2CC[C@]2(C)C(=O)CC[C@@H]12,112,
C/C(=C\c1csc(C)n1)[C@@H]1C[C@@H]2O[C@]2(C)CCC[C@H](C)[C@H](O)[C@@H](C)C(=O)C(C)(C)[C@@H](O)CC(=O)O1,,5.9 nM (active)
